Laboratory results published in the supplement of paper PMC6555819.

What was measured:
Assay in all cases: PBM binding z-score (relative to random genomic background probes); higher = stronger binding; sequences stand for … in GC…GCGATTGACAGCGTAGAATGAAGG
[1] = test system: FXR:RXRa (NR concentration 270 nM, RXRa partner concentration 90 nM)
How it was run: (§1)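 Regression normalization was applied to scanned fluorescence from custom Agilent 4×180K protein-binding microarrays. Before scanning, arrays were incubated 1 h with ligand-free nuclear receptor dimers, and binding was detected with antibodies against each partner (one per run). Binding z-scores use the random background probes as reference.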

[2] = test system: LXRa:RXRa (NR concentration 270 nM, RXRa partner concentration 90 nM)
How it was run: as §1

[3] = test system: LXRa homodimer (NR concentration 270 nM)
How it was run: as §1

[4] = test system: LXRb:RXRa (NR concentration 270 nM, RXRa partner concentration 90 nM)
How it was run: as §1

[5] = test system: LXRb homodimer (NR concentration 270 nM)
How it was run: as §1

[6] = test system: PPARa:RXRa (NR concentration 270 nM, RXRa partner concentration 90 nM)
How it was run: as §1

[7] = test system: PPARg:RXRa (NR concentration 180 nM, RXRa partner concentration 90 nM)
How it was run: as §1

[8] = test system: PPARg:RXRa 270nM:90nM, anti-RXR (NR concentration 270 nM, RXRa partner concentration 90 nM)
How it was run: as §1

[9] = test system: PPARg:RXRa 30nM:10nM, anti-RXR (NR concentration 30 nM, RXRa partner concentration 10 nM)
How it was run: as §1

[10] = test system: PPARg:RXRa 90nM:30nM, anti-RXR (NR concentration 90 nM, RXRa partner concentration 30 nM)
How it was run: as §1

[11] = test system: PPARg:RXRa DBDmut IVT, anti-RXR (DBD mutation: RXRa K156A/R161A, NR concentration 270 nM, RXRa partner concentration 90 nM)
How it was run: as §1

[12] = test system: PPARg:RXRa IVT, anti-PPARg (NR concentration 270 nM, RXRa partner concentration 90 nM)
How it was run: as §1

[13] = test system: PPARg DBDmut:RXRa IVT, anti-PPARg (DBD mutation: PPARg1 K132A/R137A, NR concentration 270 nM, RXRa partner concentration 90 nM)
How it was run: as §1

[14] = test system: PPARg DBDmut IVT, anti-PPARg (DBD mutation: PPARg1 K132A/R137A, NR concentration 270 nM)
How it was run: as §1

[15] = test system: PPARg homodimer (NR concentration 180 nM)
How it was run: as §1

[16] = test system: PXR:RXRa (NR concentration 270 nM, RXRa partner concentration 90 nM)
How it was run: as §1

[17] = test system: PXR homodimer (NR concentration 270 nM)
How it was run: as §1

[18] = test system: RARa:RXR (NR concentration 270 nM, RXRa partner concentration 90 nM)
How it was run: as §1

[19] = test system: RARa homodimer (NR concentration 270 nM)
How it was run: as §1

[20] = test system: RARb:RXRa (NR concentration 270 nM, RXRa partner concentration 90 nM)
How it was run: as §1

| Sequence | PBM binding z-score [1] | PBM binding z-score [2] | PBM binding z-score [3] | PBM binding z-score [4] | PBM binding z-score [5] | PBM binding z-score [6] | PBM binding z-score [7] | PBM binding z-score [8] | PBM binding z-score [9] | PBM binding z-score [10] | PBM binding z-score [11] | PBM binding z-score [12] | PBM binding z-score [13] | PBM binding z-score [14] | PBM binding z-score [15] | PBM binding z-score [16] | PBM binding z-score [17] | PBM binding z-score [18] | PBM binding z-score [19] | PBM binding z-score [20] |
| --- | --- | --- | --- | --- | --- | --- | --- | --- | --- | --- | --- | --- | --- | --- | --- | --- | --- | --- | --- | --- |
| ACTTACGGGTCAACGAGGTAATAGCACGCGTATA | 6.86 | 4.42 | 0.29 | 3.61 | 0.727 | 5.72 | 5.56 | 5.53 | 2.48 | 4.37 | 3.55 | 4.22 | 1.27 | 1.43 | 2.86 | 3.81 | 0.484 | 4.62 | 0.585 | 4.15 |
| TATACAGGGTCAAAGGCCAGAGGACGAATGTCGA | 7.18 | 6.58 | 2.34 | 4.72 | 2.59 | 5.98 | 8.38 | 7.61 | 5.3 | 7.21 | 1.96 | 4.98 | 2.24 | 2.72 | 3.14 | 4.5 | 0.565 | 5.97 | 0.998 | 4.43 |
| CCTCGGAGGACAACATGAGGTCAGAGCTGCCAGA | 1.56 | 3.37 | 3.95 | 2.18 | -0.278 | 2.38 | 0.717 | 0.534 | -0.623 | 0.0899 | 0.44 | 0.437 | -0.816 | -1.02 | 1.69 | 2.8 | 0.437 | 2.67 | 0.194 | 3.04 |
| CCTAGCAGGCCAGGGTCACTAAAGCATTTCGCTT | 1.78 | 1.59 | -0.472 | 1.78 | -1.37 | 3.06 | 0.442 | 1.2 | -0.365 | 0.422 | 0.051 | 0.519 | -1.03 | -1.22 | 0.403 | 2.21 | -0.725 | 2.96 | -0.568 | 2.35 |
| CCGAGTAGGTTATGGGGCATCCAGGCAACGGTGA | 0.103 | 0.375 | -0.312 | 0.332 | -0.509 | 2.36 | 3.95 | 4.52 | 1.97 | 4.17 | 2.41 | 3.47 | 0.134 | -0.392 | 0.993 | -0.0112 | -0.414 | 0.287 | 0.0576 | 0.965 |
| CTGGAAAGGTCGTGCTCAGGTGAGTATACCAAAC | 5.25 | 3.35 | -0.219 | 2.7 | -0.505 | 4.7 | 2.63 | 3.81 | 1.04 | 2.24 | 0.634 | 1.35 | -0.0196 | 0.149 | 1.33 | 3.07 | -0.203 | 4.31 | -0.374 | 3.59 |
| TAGCCTAGGTCATTCACGGGCCAGTATAGAAAGC | 4.64 | 3.74 | 0.702 | 2.48 | 0.779 | 3.36 | 2.05 | 2.19 | 0.448 | 1.74 | 1.89 | 2.6 | 1.17 | 0.147 | 2.35 | 2.01 | -0.0937 | 2.84 | 0.0278 | 3.69 |
| TTACCAGGGTGAAAGGTCGTTGATGCACGCCTTG | 3.76 | 3.21 | 0.701 | 3.12 | -0.0752 | 5.36 | 8.62 | 7.7 | 6.89 | 9.22 | 2.27 | 4.77 | 0.849 | 0.523 | 3.33 | 4.25 | 0.522 | 5.93 | 0.262 | 2.59 |
| TTACCAAGGTGAGCTTAGGTCGTTGATCCAACTC | 0.558 | 0.409 | -0.684 | 0.122 | -1.23 | 1.05 | -0.0698 | 0.725 | -0.0893 | 0.244 | 1.61 | 1.67 | -0.375 | -0.536 | -0.601 | 1.62 | -0.264 | 0.665 | -0.83 | 1.36 |
| CAGCCTAGGTCAGGGCCAGTAAAGGAGGAACGTT | 1.69 | 0.93 | -0.563 | 0.471 | -1.1 | 2.26 | 0.751 | 0.991 | -0.53 | 0.142 | 1.26 | 1.51 | -1.63 | -1.14 | 0.652 | 0.328 | -0.795 | 1.08 | 0.335 | 3.49 |
| TAGCCTGGGTCATGCGGGCCAGTATAGTGTCGGC | 3.19 | 1.79 | -0.665 | 1.03 | -0.444 | 3.4 | 2.12 | 2.48 | 0.16 | 1.54 | 0.519 | 2.76 | -0.229 | 0.545 | 0.758 | 1.64 | -0.615 | 2.42 | -0.605 | 3.18 |
| TCTTGTAGATCAAGCAGGTTAACAAAGCCTGAGT | 0.489 | 0.545 | 0.00608 | 0.81 | -0.426 | 0.99 | -0.0763 | 1.23 | 2.44 | 2.04 | 1.57 | 0.741 | 0.45 | 0.44 | 0.0405 | 0.699 | 0.326 | 0.629 | -0.263 | 0.298 |
| TCATATAGGTAAGCAGGTGAAAGTCCGTAAGTTA | 0.125 | 0.178 | -0.0439 | 0.39 | -0.523 | 1.74 | 2.16 | 3.14 | 3.46 | 3.36 | 4.03 | 3.94 | 0.357 | 0.715 | 0.516 | 0.257 | 0.129 | 0.662 | 0.214 | 0.318 |
| CCTTACGGGTCACTAACAGGTTATAGCATTTGGA | 4.73 | 4.24 | 0.54 | 3.4 | 0.319 | 4.89 | 3.61 | 3.78 | 1.37 | 2.83 | 2.88 | 3.68 | 1.26 | 0.395 | 2.62 | 3.28 | 0.184 | 4.08 | 1.72 | 3.92 |
